{"source": "the supplement of paper PMC8728848", "experiment_in_all_cases": "glycan array binding signal (z-score within array); higher = stronger binding", "details_in_all_cases": "glycan notation: IUPAC condensed, linker removed", "key": {"[1]": {"biological_target": "Gal(b1-4)GlcNAc(b1-3)Gal(b1-4)GlcNAc(b1-3)Gal(b1-4)GlcNAc", "procedure,_shortened": "(§1)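 Negative Z-scores can be read as non-binding. The Z-score is calculated within each array and then averaged across arrays of one protein sequence at different concentrations or buffers and across linkers. Arrays, 3228 in all, were curated from the Consortium for Functional Glycomics database and kept only where the protein sequence was available.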"}, "[2]": {"biological_target": "Gal(b1-4)GlcNAc(b1-3)Gal(b1-4)GlcNAc(b1-3)Gal(b1-4)GlcNAc(b1-2)Man(a1-3)[Gal(b1-4)GlcNAc(b1-3)Gal(b1-4)GlcNAc(b1-3)Gal(b1-4)GlcNAc(b1-2)Man(a1-6)]Man(b1-4)GlcNAc(b1-4)[Fuc(a1-6)]GlcNAc", "procedure,_shortened": "as §1"}, "[3]": {"biological_target": "Gal3S(b1-4)Glc", "procedure,_shortened": "as §1"}, "[4]": {"biological_target": "Gal6S(b1-3)GlcNAc", "procedure,_shortened": "as §1"}, "[5]": {"biological_target": "GalNAc(a1-3)GalNAc(b1-3)Gal(a1-4)Gal(b1-4)Glc", "procedure,_shortened": "as §1"}, "[6]": {"biological_target": "GalNAc(b1-4)Gal(b1-4)Glc", "procedure,_shortened": "as §1"}, "[7]": {"biological_target": "GlcNAc(a1-4)Gal(b1-3)GlcNAc", "procedure,_shortened": "as §1"}, "[8]": {"biological_target": "GlcNAc(b1-2)[GlcNAc(b1-4)]Man(a1-3)[GlcNAc(b1-2)Man(a1-6)]Man(b1-4)GlcNAc(b1-4)GlcNAc", "procedure,_shortened": "as §1"}, "[9]": {"biological_target": "GlcNAc(b1-2)[GlcNAc(b1-6)]Man(a1-6)[GlcNAc(b1-2)Man(a1-3)]Man(b1-4)GlcNAc(b1-4)GlcNAc", "procedure,_shortened": "as §1"}, "[10]": {"biological_target": "GlcNAc(b1-3)Gal(b1-4)GlcNAc(b1-3)Gal(b1-4)GlcNAc(b1-3)Gal(b1-4)GlcNAc(b1-2)[GlcNAc(b1-3)Gal(b1-4)GlcNAc(b1-3)Gal(b1-4)GlcNAc(b1-3)Gal(b1-4)GlcNAc(b1-6)]Man(a1-6)[GlcNAc(b1-3)Gal(b1-4)GlcNAc(b1-3)Gal(b1-4)GlcNAc(b1-3)Gal(b1-4)GlcNAc(b1-2)Man(a1-3)]Man(b1-4)GlcNAc(b1-4)[Fuc(a1-6)]GlcNAc", "procedure,_shortened": "as §1"}, "[11]": {"biological_target": "GlcNAc(b1-3)[GlcNAc(b1-6)]Gal(b1-4)GlcNAc", "procedure,_shortened": "as §1"}, "[12]": {"biological_target": "Man(a1-2)Man(a1-3)[Man(a1-2)Man(a1-6)]Man(a1-6)[Man(a1-2)Man(a1-2)Man(a1-3)]Man(b1-4)GlcNAc(b1-4)GlcNAc", "procedure,_shortened": "as §1"}, "[13]": {"biological_target": "Man(a1-3)[Man(a1-6)]Man(a1-6)[Man(a1-3)]Man", "procedure,_shortened": "as §1"}, "[14]": {"biological_target": "Man(b1-4)GlcNAc", "procedure,_shortened": "as §1"}, "[15]": {"biological_target": "Neu5Ac(a2-3)Gal(b1-3)GalNAc6S", "procedure,_shortened": "as §1"}, "[16]": {"biological_target": "Neu5Ac(a2-3)Gal(b1-3)GlcNAc", "procedure,_shortened": "as §1"}, "[17]": {"biological_target": "Neu5Ac(a2-3)Gal(b1-3)GlcNAc(b1-3)GalNAc", "procedure,_shortened": "as §1"}, "[18]": {"biological_target": "Neu5Ac(a2-3)Gal(b1-3)[GlcNAc(b1-6)]GalNAc", "procedure,_shortened": "as §1"}, "[19]": {"biological_target": "Neu5Ac(a2-3)Gal(b1-4)GlcNAc(b1-2)[Neu5Ac(a2-3)Gal(b1-4)GlcNAc(b1-6)]Man(a1-6)[Neu5Ac(a2-3)Gal(b1-4)GlcNAc(b1-2)Man(a1-3)][GlcNAc(b1-4)]Man(b1-4)GlcNAc(b1-4)GlcNAc", "procedure,_shortened": "as §1"}, "[20]": {"biological_target": "Neu5Ac(a2-3)Gal(b1-4)GlcNAc(b1-3)Gal(b1-4)GlcNAc(b1-2)Man(a1-3)[Neu5Ac(a2-3)Gal(b1-4)GlcNAc(b1-3)Gal(b1-4)GlcNAc(b1-2)Man(a1-6)]Man(b1-4)GlcNAc(b1-4)GlcNAc", "procedure,_shortened": "as §1"}, "[21]": {"biological_target": "Neu5Ac(a2-3)Gal(b1-4)GlcNAc(b1-3)Gal(b1-4)GlcNAc(b1-3)[Neu5Ac(a2-3)Gal(b1-4)GlcNAc(b1-3)Gal(b1-4)GlcNAc(b1-6)]GalNAc", "procedure,_shortened": "as §1"}, "[22]": {"biological_target": "Neu5Ac(a2-3)Gal(b1-4)[Fuc(a1-3)]GlcNAc", "procedure,_shortened": "as §1"}, "[23]": {"biological_target": "Neu5Ac(a2-3)Gal(b1-4)[Fuc(a1-3)]GlcNAc(b1-3)GalNAc", "procedure,_shortened": "as §1"}, "[24]": {"biological_target": "Neu5Ac(a2-3)Gal(b1-4)[Fuc(a1-3)]GlcNAc6S", "procedure,_shortened": "as §1"}, "[25]": {"biological_target": "Neu5Ac(a2-6)Gal(b1-4)GlcNAc(b1-2)[Neu5Ac(a2-6)Gal(b1-4)GlcNAc(b1-4)]Man(a1-3)[GlcNAc(b1-4)][Neu5Ac(a2-6)Gal(b1-4)GlcNAc(b1-4)Man(a1-6)]Man(b1-4)GlcNAc(b1-4)GlcNAc", "procedure,_shortened": "as §1"}, "[26]": {"biological_target": "Neu5Ac(a2-6)Gal(b1-4)GlcNAc(b1-3)Gal(b1-4)GlcNAc(b1-3)Gal(b1-4)GlcNAc(b1-2)Man(a1-3)[Neu5Ac(a2-6)Gal(b1-4)GlcNAc(b1-3)Gal(b1-4)GlcNAc(b1-3)Gal(b1-4)GlcNAc(b1-2)Man(a1-6)]GalNAc", "procedure,_shortened": "as §1"}, "[27]": {"biological_target": "Neu5Ac(a2-6)Gal(b1-4)GlcNAc(b1-6)GalNAc", "procedure,_shortened": "as §1"}, "[28]": {"biological_target": "Neu5Ac(a2-8)Neu5Ac", "procedure,_shortened": "as §1"}, "[29]": {"biological_target": "Neu5Ac(a2-8)Neu5Ac(a2-3)[GalNAc(b1-4)]Gal(b1-4)Glc", "procedure,_shortened": "as §1"}}, "note": "This is one part of a sample in which the strongest signals are shown more often than they occur."}
{"binder": "Pwp5 ND (Candida glabrata) (protein) MGSSHHHHHHSSGLVPRGSHMASANPVPLTNVCYFPEEYPRQAGFRAITAGLASTILQGSVDELLNYSGLSSLTTQQTTTTTPNFQLPTLPLPTNVYGLTVVPLYLLVQLQGYFVPPVSGQYTFSLENTNDAAIIFFGNPSAFPCGDLSAWPQASADDITVTDGTFPSRTLFLKAGVAYPMRISYYNSLGSGNLAVSFTDPGGTKRTNWNGYIWRYNSCSTCTYT", "values": [{"measurement": "glycan array binding signal (z-score)", "setting": "[1]", "value": -0.555}, {"measurement": "glycan array binding signal (z-score)", "setting": "[2]", "value": 3.19}, {"measurement": "glycan array binding signal (z-score)", "setting": "[3]", "value": -0.405}, {"measurement": "glycan array binding signal (z-score)", "setting": "[4]", "value": -0.366}, {"measurement": "glycan array binding signal (z-score)", "setting": "[5]", "value": -0.548}, {"measurement": "glycan array binding signal (z-score)", "setting": "[6]", "value": 0.779}, {"measurement": "glycan array binding signal (z-score)", "setting": "[7]", "value": -0.557}, {"measurement": "glycan array binding signal (z-score)", "setting": "[8]", "value": -0.667}, {"measurement": "glycan array binding signal (z-score)", "setting": "[9]", "value": 3.15}, {"measurement": "glycan array binding signal (z-score)", "setting": "[10]", "value": 1.57}, {"measurement": "glycan array binding signal (z-score)", "setting": "[11]", "value": -0.152}, {"measurement": "glycan array binding signal (z-score)", "setting": "[12]", "value": -0.293}, {"measurement": "glycan array binding signal (z-score)", "setting": "[13]", "value": 5.77}, {"measurement": "glycan array binding signal (z-score)", "setting": "[14]", "value": -0.41}, {"measurement": "glycan array binding signal (z-score)", "setting": "[15]", "value": -0.411}, {"measurement": "glycan array binding signal (z-score)", "setting": "[16]", "value": 0.287}, {"measurement": "glycan array binding signal (z-score)", "setting": "[17]", "value": 0.055}, {"measurement": "glycan array binding signal (z-score)", "setting": "[18]", "value": -0.173}, {"measurement": "glycan array binding signal (z-score)", "setting": "[19]", "value": 13}, {"measurement": "glycan array binding signal (z-score)", "setting": "[20]", "value": -0.247}, {"measurement": "glycan array binding signal (z-score)", "setting": "[21]", "value": 4.41}, {"measurement": "glycan array binding signal (z-score)", "setting": "[22]", "value": -0.271}, {"measurement": "glycan array binding signal (z-score)", "setting": "[23]", "value": -0.138}, {"measurement": "glycan array binding signal (z-score)", "setting": "[24]", "value": 0.989}, {"measurement": "glycan array binding signal (z-score)", "setting": "[25]", "value": -0.613}, {"measurement": "glycan array binding signal (z-score)", "setting": "[26]", "value": 3.34}, {"measurement": "glycan array binding signal (z-score)", "setting": "[27]", "value": 3.96}, {"measurement": "glycan array binding signal (z-score)", "setting": "[28]", "value": 0.246}, {"measurement": "glycan array binding signal (z-score)", "setting": "[29]", "value": 0.315}]}
